SNCA expr inhib = reduces expression of the alpha-synuclein gene. HEK-293 SNCA-luciferase knock-in, luminescence, 24 h. Potency, µM (series often up to 57.2 µM), without a hit: at the highest dose activity change, negative = inhibition, hits mostly inhibitors. actives 0.17% (n = 140,000);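 note: potency is the fitted concentration of half-maximal effect; plate controls were DMSO cells for no effect and cell-free wells for full effect; nearly all actives have a fitted effect of over 45% in size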
IP6K1 inhibitor = blocks human inositol hexakisphosphate kinase 1; actives 0.81% (n = 140,000); IP6K1 kinase, ADP-Glo luminescence, 2 h; active compounds read low; activity change, % (series mostly up to about 58 µM); Q92551; in the data active = activity change below about -25%; note: % is set by controls: 0 for no effect and ±100 for the full control effect
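ADP-Glo luminescence measures ADP made by human IP6K1 during a 2 h RT reaction with ATP/IP6 (mix at 1.3 mM/130 uM); top library doses 57.5 and 19.1 uM final.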
HEK293 viab = cell viability loss counter-screen | actives 0.12% (n = 150,000) | Potency, µM (series often up to 57.1 µM), inactives show top-dose activity change, negative = cytotoxicity, actives largely listed as cytotoxic | AID 1671193 | HEK-293-SNCA-luc viability, GF-AFC fluorescence, 24 h;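 note: potency is the fitted concentration of half-maximal effect; 0% = DMSO-treated cells and -100% = medium-only wells without cells; nearly all actives have a fitted effect of over 30% in size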
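HEK-293-SNCA-luc cells (1500/well) plated 24 h, then exposed 24 h to a dilution series; GF-AFC added 30 min at 37C, fluorescence 405/540 nm; normalised to medium-only and DMSO wells, Hill fit.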
KDM5B inhibitor = blocks human KDM5B histone demethylase activity | Potency, µM (titrated, usually from 57.7 µM), hits mostly inhibitors | KDM5B demethylase, FDH-coupled NADH fluorescence (FDH is formaldehyde dehydrogenase) | Q9UGL1 | actives 2.6% (n = 220,000) | AID 1347165; note: potency is the fitted concentration of half-maximal effect; 0% is about no effect; nearly all actives have a fitted effect of over 70% in size
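Coupled FDH/NAD⁺ fluorescence readout. KDM5BΔAP 200 nM final; compound titration, 10 min RT preincubation; substrate mix 12.5 µM H3K4me3, 25 µM 2-OG, 50 µM Fe(II), 100 µM ascorbate, 0.25 mM NAD⁺, 0.25 U/mL FDH; ΔRFU over 30 min.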
* hit, by the source's call; i = inactive; u = inconclusive; x = no result given; [ ] = dose if it differs, or a comment. In the library only some 2.8% were active in any assay of this set; here they are far more common. Unless noted, calls come from the whole dose curve; as a rule, active = well fitted curve in the direction sought with a large enough effect; inconclusive = small, poorly fitted or top-dose-only effect, or another doubt; inactive = no such curve, though single readings can be large; an effect the other way counts as inactive or inconclusive.

SMILES | SNCA expr inhib | IP6K1 inhibitor | HEK293 viab | KDM5B inhibitor
CN(C)C[C@@H]1CN(c2ncccn2)C[C@H]1NC(=O)COc1ccc(F)cc1 | -12% | 6 | -12% | u
O=c1cc(-c2ccncc2)oc2c(-c3ccc(CO)cc3)nccc12 | -23%[87.6 µM] | -8 | 3%[87.6 µM] | 35µM*
CCCc1noc(-c2cccn3c(CNC(=O)Cc4ccccc4Cl)nnc23)n1 | u | 22 | -2% | u
Cc1nc2ncccn2c1C(=O)N1CCC(=O)N(CC2CC2)C(C(C)C)C1 (centres undefined) | -19% | 9 | 2% | 28µM*
COC(=O)CNC(=O)c1nc(-c2ccccc2OC)c2ccccn12 | 63% | 13 | 3% | 89µM*
O=c1cc(N2CCOCC2)oc2c(-c3ccccc3O)nccc12 | -15%[87.6 µM] | -22 | -9%[87.6 µM] | i
CN(C)CCCOCC1(C)COc2ccc(C(=O)Nc3ccc(F)c(Cl)c3)cc2N1 (centres undefined) | 84%[87.6 µM] | -8 | -1%[87.6 µM] | 28µM*
O=C(NC1CC1)c1ccc2nnc(-c3ccc(C(F)(F)F)cc3)n2c1 | -11% | 13 | 2% | 56µM*
O=[S+]([O-])(NC1CCN(c2ccnc3ccnn23)C1)c1ccccc1 (centres undefined) | u | 4 | -18% | x
Cc1ccc2cc(C(=O)N(C)Cc3ccc(C)o3)[nH]c2c1 | x | x | x | i
CN(C)c1ccc(C=Nc2cccc(C(=O)c3ccccc3)c2)cc1 | x | x | x | i
C#CCNC(=O)c1nc(-c2cccnc2)c2ccccn12 | 3%[87.6 µM] | 0 | -22%[87.6 µM] | i
CC1=C/C(=N\NC(=S)Nc2ccc(F)cc2)CC1 | x | x | x | i
COc1cccc(-c2ccc3c(n2)CN(Cc2ccc(F)cc2)C(=O)CO3)c1 | -11%[87.6 µM] | 1 | -23%[87.6 µM] | i
Cc1ccc(-c2cc3c(=O)n(CC(O)c4ccc(C)c(C)c4)ccn3n2)c(C)c1 (centres undefined) | -21% | 0 | -10% | 35µM*
Cc1oc2cc(OCC(=O)NC3CC3)ccc2c(=O)c1-c1ccc(Cl)cc1 | x | x | x | i
COc1cc2c(cc1OC)C(C[C@H]1CN(S(=O)(=O)c3ccc(Cl)cc3)CC[C@H]1CC(=O)O)=NCC2 | -20% | 13 | 21% | 28µM*
CS(=O)(=O)N1C[C@H]2CCN(C(=O)c3cccc4[nH]ccc34)C[C@H]21 | 0% | 5 | 1%[12.5 µM] | 18µM*
COc1nccnc1NC1CCN(C(=O)COc2ccccc2C)CC1 | -6% | 1 | -1% | 32µM*
CCN1CCN(C(=O)c2cn3cc(-c4cccc(OC)c4)sc3n2)CC1 | 70% | -2 | -5% | x
O=C1CC2(CCN(Cc3ccc(F)cc3)CC2)Oc2ccccc21 | 9%[87.6 µM] | 15 | -8%[87.6 µM] | 28µM*
C=CCNC(=O)c1c[nH]c2cccnc12 | 54%[87.6 µM] | 6 | -2%[87.6 µM] | 126µM*
COc1ccc(CN2C(=O)[C@H](OC)[C@@H]2C2=CCN(C(=O)C3CCCC3)CC2)cc1 | 22% | 9 | 27% | x
NC1CCc2nn(CC(=O)NCc3ccc4c(c3)OCO4)c(=O)n2CC1 (centres undefined) | 1% | -13 | 7% | 10µM*
COCc1nc2nc(-c3ccccc3)c(Nc3ccncc3)cc2n1C | -18%[87.6 µM] | 4 | -1%[87.6 µM] | u
SMILES | SNCA expr inhib | IP6K1 inhibitor | HEK293 viab | KDM5B inhibitor
CC(C)C(NC(=O)c1cccc(C#N)c1)C(=O)N1CCN(c2ccccn2)CC1 (centres undefined) | -5% | 8 | -7% | u
CCn1ccnc1CN(C)c1nccc(-c2ccc(C)nc2C)n1 | 4% | -10 | -4% | 22µM*
Cc1noc(C)c1-c1cc2c(cc(-c3ccccc3)n2C)c(N(C)C)n1 | -17%[87.6 µM] | -3 | -3%[87.6 µM] | i
CCCn1cc(-c2ccncc2)cc1C(=O)NCc1ccccc1 | 23% | -3 | 2% | i
CNC(=O)c1cc(C2CC2)nc2onc(C3CCN(C(=O)Nc4ccc(Cl)cc4)C3)c12 (centres undefined) | x | -7 | x | x
Cc1ccc(CC(=O)N2CCCN(c3cc(-c4ccccc4)[nH]n3)CC2)cc1 | u | -7 | -15% | 28µM*
O=C(CCCc1ccccc1)NCc1nnc2cc(-c3nc(C4CC4)no3)ccn12 | 14% | 33 | -1% | 28µM*
O=C1N(Cc2ccc(F)cc2)C[C@H]2CN(Cc3cnc4ccccc4c3)CCN12 | -26%[87.6 µM] | -4 | -7%[87.6 µM] | i
O=C(NCc1nnc2c(-c3nc(C4CC4)no3)cccn12)c1cccc(Cl)c1 | -2% | 16 | 2% | 28µM*
CN(C)C[C@@H]1CN(c2ccccn2)C[C@H]1NC(=O)NC1CCCCC1 | 5% | 9 | -8% | 32µM*
CC(=O)N1CCN(c2cncc(C(=O)N3CCOCC3)n2)CC(O)C1 (centres undefined) | 3% | 10 | 5% | 22µM*
